Shown are actives, neighbours in structure and some others; about 19% of the full set was active somewhere.
Gal4-VP16 FLuc – Gal4-VP16 reporter inhibition counter-screen; Drosophila S2 Gal4-VP16 UAS-luciferase, luminescence, 20 h; Potency, µM (doses to about 53.6 µM), without a hit: at the highest dose activity, negative = inhibition, hits mostly inhibitors; 310,000 tested, 3.5% active;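 note: Gal4-VP16 expression switched on by copper sulfate through the metallothionein promoter; nearly all actives have a fitted effect of over 50% in size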
DT40 TDP1 CPT – DT40-hTDP1 cell growth loss with CPT | 420,000 tested, 12% active | chicken DT40 Tdp1-/-;hTDP1 cells + 20 nM CPT, ATP luminescence, 48 h | Potency, µM (doses to about 46.2 µM), inactives show at the top dose activity change, negative = growth inhibition, usual class: inhibitors | AID 686979; note: nearly all actives have a fitted effect of over 55% in size
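Cell growth measured by CellTiter-Glo luminescence after a minimum 48 h, 37 C compound exposure with 20 nM CPT in Tdp1-knockout DT40 cells stably expressing hTDP1, seeded 400/well; qHTS titration format.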
RORgamma inh – ROR gamma (mouse) transcription inhibition | Drosophila S2 Gal4-RORgamma UAS-luciferase reporter, 20 h | Potency, µM (series often up to 53.6 µM), for the others: at the top dose activity change, negative = inhibition, usual class: inhibitors | 310,000 tested, 5.4% active | AID 2551; note: nearly all actives have a fitted effect of over 60% in size
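Read-out: Photinus luciferase luminescence; inhibitors lower reporter signal. Insect Schneider cells with Gal4-ROR gamma fusion under metallothionein promoter, UAS reporter; 700 uM final copper sulfate induction, 20 hr, ambient temperature.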
DT40 TDP1 no CPT – qHTS for Inhibitors of human tyrosyl-DNA phosphodiesterase 1 (TDP1): qHTS in cells in absence of CPT; 420,000 tested, 15% active; Potency, µM (titrated, usually from 46.2 µM), inactives show top-dose activity change, negative = growth inhibition, most hits filed as inhibitors; DT40 Tdp1-/- hTDP1 cells, no CPT, ATP luminescence, 48 h; note: nearly all actives have a fitted effect of over 55% in size
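Compound effects on proliferation are scored in DT40 Tdp1-/-;hTDP1 cells in the absence of CPT. ATP levels (CellTiter-Glo luminescence) are recorded after a ≥48 hr, 37 °C incubation.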
TDP1 block – inhibitors of human tyrosyl-DNA phosphodiesterase TDP1 | 350,000 tested, 0.28% active | Potency, µM (doses to about 130 µM), without a hit: top-dose activity change, negative = inhibition, actives largely listed as inhibitors | AID 485290 | recombinant TDP1, AlphaScreen DNA substrate cleavage | Q9NUW8; note: nearly all actives have a fitted effect of over 40% in size
Target sequence (Q9NUW8 whole entry, looked up): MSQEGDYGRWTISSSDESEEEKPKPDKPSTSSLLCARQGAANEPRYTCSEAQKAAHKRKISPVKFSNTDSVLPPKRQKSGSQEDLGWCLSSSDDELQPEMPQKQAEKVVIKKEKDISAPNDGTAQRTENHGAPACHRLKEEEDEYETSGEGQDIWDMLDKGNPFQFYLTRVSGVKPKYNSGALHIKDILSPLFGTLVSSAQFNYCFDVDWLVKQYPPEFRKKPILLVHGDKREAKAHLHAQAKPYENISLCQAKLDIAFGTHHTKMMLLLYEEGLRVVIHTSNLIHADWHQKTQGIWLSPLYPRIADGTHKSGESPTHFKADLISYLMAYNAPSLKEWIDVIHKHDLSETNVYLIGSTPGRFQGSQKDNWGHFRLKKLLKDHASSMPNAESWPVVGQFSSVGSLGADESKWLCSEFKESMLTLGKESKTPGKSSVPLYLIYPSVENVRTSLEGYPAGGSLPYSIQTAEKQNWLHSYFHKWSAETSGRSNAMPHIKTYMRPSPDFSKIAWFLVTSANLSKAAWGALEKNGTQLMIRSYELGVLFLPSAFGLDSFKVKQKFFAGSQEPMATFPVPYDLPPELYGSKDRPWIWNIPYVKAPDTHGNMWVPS
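Steps: enzyme plus compound, 15 min RT; add biotin/phosphotyrosine-FITC oligonucleotide (15 nM final), react 5 min; add donor/acceptor beads (10 ug/ml final), 10 min; read AlphaScreen. Tdp1 at 1 nM final.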
* = called active by the depositor; u = inconclusive; x = no result given; [ ] = remark or other dose. Calls come from the whole dose curve; as a rule, active = well fitted curve in the direction sought with a large enough effect; inconclusive = small, poorly fitted or top-dose-only effect, or another doubt; inactive = no such curve, though single readings can be large; an effect the other way counts as inactive or inconclusive. % is set by controls: 0 for no effect and ±100 for the full control effect; potency is the fitted concentration of half-maximal effect.

SMILES	Gal4-VP16 FLuc	DT40 TDP1 CPT	RORgamma inh	DT40 TDP1 no CPT	TDP1 block
CCN(C(=O)CN1C(=O)S/C(=C\c2ccccc2OC)C1=O)C1CCS(=O)(=O)C1 (stereo not drawn)	-5%	-4%	-20%	8%	2%
Cc1nnc(SCc2cc(=O)[nH]c(/N=C(\N)Nc3ccccc3Sc3ccccc3)n2)s1	-21%	-5%	43%	-3%	5%
COc1ccccc1-c1c(C)oc2c(CN3CCCCC3C)c(O)ccc2c1=O (stereo not drawn)	-10%	3%	-14%	13%	x
O=C(c1ccncc1)N1CCC2(CC1)CN(c1ccncc1)C2	-10%	2%	-2%	-12%	x
CCn1c(C(O)c2cccc(OC)c2OC)nc2ccccc21 (stereo not drawn)	3%	13%	u	10%	-1%
CCc1ccc(NC(=O)CSc2nccn2C2CCCC2)cc1	x	18µM*	x	u	9%
CN(C(=O)CSc1nc2ccc(NC(=O)c3cccc(F)c3)cc2s1)c1ccccc1	x	8.2µM*	x	6.5µM*	-2%
Cc1cccc(-n2cc(-c3ccccc3)c3c(N4CCC(C)CC4)ncnc32)c1	x	u	x	u	5%
N#Cc1ccc(-c2csc(NC(=O)/C=C/c3cccs3)n2)cc1	-20%	13µM*	u	10µM*	-1%
NNC(=O)c1sccc1OCc1ccc(Cl)cc1	-26%	14%	-33%	-10%	4%
COC(=O)/C=C(\C)NC(=O)c1cccs1	17%	19%	12%	-13%	1%
CN(C)CCCN(C(=O)c1sc2ccccc2c1Cl)c1nc2c(F)cccc2s1	-11%	-23%	5%	u	8%
COc1ccc(OCCn2cc(C(=O)c3ccco3)c3ccccc32)cc1	x	21µM*	x	26µM*	5%
Cc1ccc2cccc(N=Cc3c(C)[nH]n(-c4ccccc4)c3=O)c2n1	1µM*	u	1µM*	u	8%
CCc1ccccc1OCC(=O)Nc1cccc(S(=O)(=O)NCc2ccco2)c1	x	18µM*	x	u	5%
COc1ccc2nc(/N=C(\N)NC(=O)C(C)(C)C)nc(C)c2c1	-11%	-18%	-39%	u	-5%
CCN(CC)S(=O)(=O)c1ccc2c(c1)c(=O)c(C(=O)NCCCN(C)c1ccccc1)cn2C	-4%	-26%	1%	u	-3%
CCOCCn1ccc2c(OCC(=O)Nc3ccccc3OC)cccc2c1=O	x	u	x	u	4%
N#Cc1c[nH]n2c(NC3CCCC3)c(-c3cccc(Cl)c3)nc12	x	u	x	u	9%
COC(=O)C1=C(C(=O)OC)SC2(S1)C(C(=O)OC)=C(C(=O)OC)SC1=C2c2cccc(C)c2NC1(C)C	u	9.2µM*	5.6µM*	23µM*	7%
O=C1NC(=Nc2ccccc2)SC1(CO)CO	-8%	-9%	-10%	-1%	x
COc1cc(C(=O)N2CCN(C/C=C/c3ccccc3)CC2)cc(OC)c1OC	7%	8%	-16%	-27%	2%
O=c1c2c3c(sc2n(Cc2ccccc2F)c(=O)n1-c1ccc(Cl)cc1)CCCC3	x	-8%	x	4%	5%
CCNC(=S)NNC(=O)c1cc(-c2cccnc2)nc2ccccc12	u	3%	16µM*	-26%	5%
O=[N+]([O-])c1cccc(-c2c[n+]3c(n2-c2ccccc2)SCC3)c1	-3%	20%	-25%	-6%	0%
SMILES	Gal4-VP16 FLuc	DT40 TDP1 CPT	RORgamma inh	DT40 TDP1 no CPT	TDP1 block
O=C(CO/N=C/c1cccc([N+](=O)[O-])c1)NC1CCCCC1	2%	-4%	32%	u	3%
O=C1NC(Cc2ccccc2)c2nc3ccc(F)cc3c(=O)n2-c2ccccc21 (stereo not drawn)	x	x	x	x	-1%
CC(=O)OCCCNc1cc(Sc2ccc(Cl)cc2)c2nonc2c1[N+](=O)[O-]	-14%	2.1µM*	8%	3.7µM*	-1%
Cc1cc(S(=O)(=O)Nc2cccnc2)c(C)s1	-11%	-8%	8%	-17%	2%
O=C(CN1CCN(Cc2ccccc2Cl)CC1)N=Nc1c(O)[nH]c2ccccc12	-9%	u	u	u	3%
Cc1cc(N2CCN(C)CC2)ccc1NC(=O)c1cccc(S(=O)(=O)N2CCc3ccccc3C2)c1	u	23µM*	u	18µM*	4%
COc1ccc(S(=O)(=O)NCC(c2cccs2)S(=O)(=O)c2ccccc2)cc1OC (stereo not drawn)	x	u	x	-19%	3%
c1ccc(-c2ccccc2OCCOCCN2CCc3ccccc3C2)cc1	7%[10 µM]	u	2%	12µM*	0%
COc1cc(CNc2ccc3[nH]c(=O)[nH]c3c2)cc(Cl)c1OCc1ccc(F)cc1	x	18µM*	x	15µM*	3%
Cn1c(NC(=O)C[n+]2cc(-c3ccccc3)n3c2CCC3)cc(=O)n(C)c1=O	7%	-11%	-2%	-9%	3%
C=CCNC(=O)c1cnn2c1NC(=C)C=C2C	x	10%	x	1%	x
COc1ccc(-c2sc3cc4c(cc3c2-c2ccc(OCCN3CCCCC3)cc2)OCO4)cc1	x	16µM*	x	21µM*	7%[56.1 µM]
Cc1cc(C)n2c(Nc3ccc4c(c3)OCCO4)c(-c3ccco3)nc2n1	15%	x	27%	x	5%
COc1ccccc1CNc1ccnc(-c2ccccc2C(F)(F)F)n1	3%	u	-19%	u	12%[56.1 µM]
CCOc1cc(C(=O)Nc2ccc(-c3nc4cc(C)ccc4o3)cc2)cc(OCC)c1OCC	x	12µM*	x	9.2µM*	6%
CCN(c1ccccc1)S(=O)(=O)c1cc(C(=O)OCC(=O)c2c(N)n(C)c(=O)n(C)c2=O)ccc1C	x	9.2µM*	x	23µM*	x
CSc1nc2oc3c(c2c2nncn12)CC(C)(C)SC3	13µM*	u	-99%	u	-2%
Cc1ccnc(NC(=O)CCC(=O)N(CC(=O)NCc2ccccc2)c2ccc3c(c2)OCO3)c1	-4%	7.3µM*	u	23µM*	5%
CCOC(=O)c1cc(-c2ccccc2)n(CC(=O)N(C)c2ccc(OC)cc2)c1C	x	u	x	23µM*	7%
COc1ccccc1CCNCc1cc2cccc(C)c2nc1-c1cccs1	x	4%	x	-10%	x
COCCCn1c(=O)c2sccc2n2c(CCCC(=O)NCc3ccccc3)nnc12	0%	-9%	-12%	1%	1%
Cc1[nH]c2ccccc2c1/C=N/NC(=S)NCc1ccccc1	u	u	11µM*	u	6%
